Screening data deposited in PubChem BioAssay by National Center for Advancing Translational Sciences (NCATS).
DT40 TDP1 no CPT: qHTS for Inhibitors of human tyrosyl-DNA phosphodiesterase 1 (TDP1): qHTS in cells in absence of CPT. DT40 Tdp1-/- hTDP1 cells, no CPT, ATP luminescence, 48 h. Potency, µM (doses to about 46.2 µM), without a hit: at the top dose activity change, negative = growth inhibition, most hits filed as inhibitors. 420,000 compounds, 15% hits. AID 686978, 2013; also: potency is read from the fitted curve at half-maximal effect; % is scaled to controls: 0 for no effect and ±100 for the full control effect; nearly all actives have a fitted effect of over 55% in size
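Camptothecin absent (DMSO only). Human TDP1-complemented DT40 knockout cells, 400 cells/well, 37 °C for minimum 48 hr; ATP measured via CellTiter-Glo, 30 min dark incubation, luminescence.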
TGFb SMAD3 inh: qHTS for Inhibitors of TGF-b; HepG2 CAGA-GFP TGF-b/SMAD3 reporter, GFP fluorescence, 18 h; TGF-beta stimulated, 500 pg/mL final; Potency, µM (series often up to 46.1 µM), inactives show top-dose activity, negative = inhibition, usual class: inhibitors; 410,000 compounds, 1.2% hits; AID 588855, 2011; also: potency is read from the fitted curve at half-maximal effect; % is scaled to controls: 0 for no effect and ±100 for the full control effect; nearly all actives have a fitted effect of over 65% in size
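HEPG2 CAGA-GFP reporter cells (1000/well, DMEM with 1% FBS) received compounds, then recombinant TGF-beta at 500 pg/mL final for 18 hours at 37 degrees C. Per-cell GFP summed per well was normalised to unstimulated and stimulated DMSO controls before curve fitting.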
TDP1 block: qHTS Assay for Inhibitors of Tyrosyl-DNA Phosphodiesterase (TDP1); Tyrosyl-DNA phosphodiesterase 1 (Homo sapiens), Q9NUW8; recombinant TDP1, AlphaScreen DNA substrate cleavage; Potency, µM (series often up to 130 µM), without a hit: at the top dose activity change, negative = inhibition, usual class: inhibitors; 350,000 compounds, 0.28% hits; also: potency is read from the fitted curve at half-maximal effect; % is scaled to controls: 0 for no effect and ±100 for the full control effect; nearly all actives have a fitted effect of over 40% in size
Target sequence (Q9NUW8 whole entry, looked up): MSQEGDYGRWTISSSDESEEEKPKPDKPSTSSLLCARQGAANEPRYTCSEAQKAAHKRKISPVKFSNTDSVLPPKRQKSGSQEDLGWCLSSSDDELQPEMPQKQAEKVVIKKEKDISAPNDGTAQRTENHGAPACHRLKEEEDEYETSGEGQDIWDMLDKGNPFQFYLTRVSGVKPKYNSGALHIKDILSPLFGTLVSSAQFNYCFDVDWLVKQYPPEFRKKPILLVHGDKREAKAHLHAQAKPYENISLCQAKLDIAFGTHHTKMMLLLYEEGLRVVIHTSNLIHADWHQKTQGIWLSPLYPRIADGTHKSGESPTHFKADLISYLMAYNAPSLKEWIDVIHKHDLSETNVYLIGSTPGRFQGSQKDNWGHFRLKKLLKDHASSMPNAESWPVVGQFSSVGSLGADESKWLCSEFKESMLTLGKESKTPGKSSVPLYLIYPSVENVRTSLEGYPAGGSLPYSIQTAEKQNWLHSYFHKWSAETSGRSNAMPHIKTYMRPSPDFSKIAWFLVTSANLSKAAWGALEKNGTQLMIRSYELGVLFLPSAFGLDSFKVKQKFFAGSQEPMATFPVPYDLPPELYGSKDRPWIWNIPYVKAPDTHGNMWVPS
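Compounds were preincubated with Tdp1 (1 nM final) for 15 min at room temperature before substrate (15 nM final) started a 5 min reaction; beads (10 ug/ml final) were then added for 10 min before AlphaScreen detection.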
IL-1B inflam inh: qHTS for Inhibitors of Inflammasome Signaling: IL-1-beta AlphaLISA Primary Screen; AID 743279, 2014; THP-1 LPS/ATP IL-1B secretion, AlphaLISA, 16 h; stronger effect = lower value; 360,000 compounds, 4.7% hits; activity change, % at 57.5 µM; in the data active = activity change below about -50%; inconclusive = mostly about -30% to -49%; also: % is scaled to controls: 0 for no effect and ±100 for the full control effect
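Secreted IL-1B measured by AlphaLISA bead assay after 16 h compound exposure of THP-1 cells; compounds (final up to 57.5 uM) added 1 h before LPS (250 ng/mL) and ATP (1.25 mM) stimulation; lower signal means less secretion.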
HepG2 viability: qHTS for Inhibitors of TGF-b: Cytotox Counterscreen; HepG2 CAGA-GFP viability, ATP luminescence, 18 h; Potency, µM (series often up to 46.1 µM), for inactives: at the top dose activity change, negative = cytotoxicity, actives largely listed as cytotoxic; 410,000 compounds, 0.76% hits; also: potency is read from the fitted curve at half-maximal effect
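HepG2 CAGA-GFP cells (1000/well, DMEM with 1% FBS) received compound, then TGF-beta at 500 pg/mL final, and were incubated 18 hours at 37 degrees C. Viability was read by CellTiter-Glo luminescence. Media-only wells were set as complete cell-killing and DMSO as no toxicity.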
TDP1 cell CPT: qHTS for Inhibitors of human tyrosyl-DNA phosphodiesterase 1 (TDP1): qHTS in cells in presence of CPT; chicken DT40 Tdp1-/-;hTDP1 cells + 20 nM CPT, ATP luminescence, 48 h; Potency, µM (highest dose often 46.2 µM), for the others: at the highest dose activity change, negative = growth inhibition, usual class: inhibitors; 420,000 compounds, 12% hits; also: potency is read from the fitted curve at half-maximal effect; % is scaled to controls: 0 for no effect and ±100 for the full control effect; nearly all actives have a fitted effect of over 55% in size
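Cell growth measured by CellTiter-Glo luminescence after a minimum 48 h, 37 C compound exposure with 20 nM CPT in Tdp1-knockout DT40 cells stably expressing hTDP1, seeded 400/well; qHTS titration format.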
* hit, by the source's call; [ ] = dose if it differs, or a comment. This is a sample that favours compounds with a hit; in the whole collection about 18% have one here. Unless noted, calls follow the shape of the dose curve; as a rule, active = well fitted curve in the direction sought with a large enough effect; inconclusive = small, poorly fitted or top-dose-only effect, or another doubt; inactive = no such curve, though single readings can be large; an effect the other way counts as inactive or inconclusive.

What do the screens show for `Cc1ccc(S(=O)(=O)NCc2ccc(N3CCN(C(=O)OC(C)(C)C)CC3)cc2)cc1`?
DT40 TDP1 no CPT: 16µM*; TGFb SMAD3 inh: 0%; TDP1 block: 3%; IL-1B inflam inh: 21; HepG2 viability: -10%; TDP1 cell CPT: 13µM*

What do the screens show for `CCCCC(=O)Nc1ccc2nc(SCC(=O)N3CCc4ccccc43)sc2c1`?
DT40 TDP1 no CPT: 5.8µM*; TGFb SMAD3 inh: 9%; TDP1 block: -4%; HepG2 viability: -1%; TDP1 cell CPT: 15µM*

How did CCN(Cc1ccccc1)C(c1cc2cc(C)ccc2[nH]c1=O)c1nnnn1CCOC (stereo not given) do in these assays?
DT40 TDP1 no CPT: inconclusive; TGFb SMAD3 inh: 5%; TDP1 block: 0%; IL-1B inflam inh: -9; HepG2 viability: 1%; TDP1 cell CPT: -25%

What do the screens show for `CCOC(=O)N1CCC(N2Cc3cccc(C(=O)N4CCN(C5CCCCC5)CC4)c3C2=O)CC1`?
DT40 TDP1 no CPT: 1%; TGFb SMAD3 inh: -3%; TDP1 block: -2%; IL-1B inflam inh: -5; HepG2 viability: -10%; TDP1 cell CPT: 0%

How did CCC(c1nnnn1-c1ccc2c(c1)OCCO2)N1CCc2ccccc2C1 (stereo not given) do in these assays?
DT40 TDP1 no CPT: inconclusive; IL-1B inflam inh: 4; TDP1 cell CPT: inconclusive

How did COc1ccc(CCNc2ncnc3c2c(-c2ccccc2)cn3-c2ccc(F)cc2)cc1OC do in these assays?
DT40 TDP1 no CPT: 15µM*; TGFb SMAD3 inh: -22%; TDP1 block: 5%; HepG2 viability: -19%; TDP1 cell CPT: 15µM*

How did Cc1cc(NC(=O)CSc2nnc3c4c(C)c(C)sc4ncn23)no1 do in these assays?
DT40 TDP1 no CPT: 18µM*; TGFb SMAD3 inh: 1%; TDP1 block: 3%; IL-1B inflam inh: 54; HepG2 viability: 2%; TDP1 cell CPT: inconclusive

How did Cc1ccc(C)c(N2CCN(C(=O)CN3C(=O)CSc4c3c(C)nn4-c3ccccc3)CC2)c1 do in these assays?
DT40 TDP1 no CPT: 26µM*; TGFb SMAD3 inh: -29%; TDP1 block: 5%; HepG2 viability: -5%; TDP1 cell CPT: 18µM*

How did COCC(=O)Nc1cc(C(=O)N2CCCCC2c2nccn2C)cc2nc(-c3ccccc3)n(C)c12 (stereo not given) do in these assays?
DT40 TDP1 no CPT: -8%; TDP1 cell CPT: -9%[9.04 µM]

How did Brc1ccc(-c2nc3ccc(Br)cn3c2Cc2ccccc2)cc1 do in these assays?
DT40 TDP1 no CPT: 21µM*; TGFb SMAD3 inh: 3%; IL-1B inflam inh: -16; HepG2 viability: 4%; TDP1 cell CPT: inconclusive

How did O=C(CSc1nc2ccccc2[nH]1)Nc1ccc(N2CCOCC2)cc1 do in these assays?
DT40 TDP1 no CPT: 12µM*; TGFb SMAD3 inh: 5%; TDP1 block: 6%; IL-1B inflam inh: -12; HepG2 viability: 10%; TDP1 cell CPT: 12µM*

Results for CC1(C(=O)NS(=O)(=O)c2cccc(C#N)c2)CCN1C(=O)c1ccc(C2CCCCC2)cc1 (stereo not given) ?
DT40 TDP1 no CPT: -15%; TGFb SMAD3 inh: 33%; IL-1B inflam inh: 51; HepG2 viability: 6%; TDP1 cell CPT: -22%

How did CCOC(=O)c1c(S(=O)(=O)N2CCCC(C)C2)c(C)n(C)c1C (stereo not given) do in these assays?
DT40 TDP1 no CPT: -25%; TGFb SMAD3 inh: 11%; TDP1 block: 6%; IL-1B inflam inh: 8; HepG2 viability: 27%; TDP1 cell CPT: inconclusive

Results for Cc1cc(NC(=O)/C=C/c2ccco2)ccc1NC(=O)c1ccccc1 ?
DT40 TDP1 no CPT: -26%; TGFb SMAD3 inh: 0%; TDP1 block: -8%; IL-1B inflam inh: -24; HepG2 viability: -10%; TDP1 cell CPT: -15%

How did c1cc2c(cc1-c1csc(NNC3=NCCCCC3)n1)OCCO2 do in these assays?
DT40 TDP1 no CPT: 4.6µM*; TGFb SMAD3 inh: 3%; TDP1 block: 10%; IL-1B inflam inh: -102*; HepG2 viability: -3%; TDP1 cell CPT: 3.3µM*

What do the screens show for `O=C(c1cccc(F)c1)N1CCC[C@@]2(CCN(c3ccccn3)C2)C1`?
DT40 TDP1 no CPT: -21%; TDP1 cell CPT: -1%

How did CN1CCN(c2ncnc3sc(-c4ccccc4)cc23)CC1 do in these assays?
DT40 TDP1 no CPT: inconclusive; TGFb SMAD3 inh: inconclusive; TDP1 block: -3%; IL-1B inflam inh: -60*; HepG2 viability: -32%; TDP1 cell CPT: inconclusive

Results for CCN(C(=O)CSc1nc2ccccc2n1CC(=O)N(C)C1CCCCC1)c1ccccc1 ?
DT40 TDP1 no CPT: inconclusive; TGFb SMAD3 inh: -11%; TDP1 block: 4%; HepG2 viability: -5%; TDP1 cell CPT: inconclusive

How did COc1cccc(N2CCN(C(=O)c3cc4c(s3)-c3c(C)cccc3OC4)CC2)c1 do in these assays?
DT40 TDP1 no CPT: 23µM*; TGFb SMAD3 inh: inconclusive; TDP1 block: 5%; HepG2 viability: -23%; TDP1 cell CPT: inconclusive

Results for COC(=O)c1ccc2nc(-c3ccccc3)c(Cc3ccccc3OC)n2c1 ?
DT40 TDP1 no CPT: 16µM*; TGFb SMAD3 inh: -12%; IL-1B inflam inh: -10; HepG2 viability: -29%; TDP1 cell CPT: 18µM*

How did COc1cc(Cl)c(CN2CCOc3ccc(CN4CCCCC4CO)cc3C2)cc1OC (stereo not given) do in these assays?
DT40 TDP1 no CPT: inconclusive; TDP1 cell CPT: 1%[9.04 µM]

Results for COC(=O)c1c(NC(=S)Nc2ccc(C(=O)N3CCOCC3)cc2)sc2c1CCC2 ?
DT40 TDP1 no CPT: -30%; TGFb SMAD3 inh: 0%; TDP1 block: 0%; IL-1B inflam inh: 22; HepG2 viability: -1%; TDP1 cell CPT: -19%

How did CCC(Oc1ccccc1)C(=O)Nc1ccc(OCc2cc(=O)n3ccc(C)cc3n2)cc1 (stereo not given) do in these assays?
DT40 TDP1 no CPT: 18µM*; TGFb SMAD3 inh: inconclusive; TDP1 block: -3%; HepG2 viability: 2%; TDP1 cell CPT: inconclusive

What do the screens show for `COC(=O)c1c(OCc2cccnc2)cc(=O)n2c1CCN(C(=O)c1cccc(N(C)C)c1)CC2`?
DT40 TDP1 no CPT: -8%; TDP1 cell CPT: -6%

How did NC(=O)C1CCN(C(=O)Cn2c(-c3cccs3)cc3ccccc32)CC1 do in these assays?
DT40 TDP1 no CPT: 11%; TGFb SMAD3 inh: -16%; TDP1 block: 2%; HepG2 viability: -5%; TDP1 cell CPT: 21%
